In all, about 1,100 sequences were measured (“thermal melting temperature (Tm) of peptide-HLA complex”: median about 58, lowest 2% from about 42 on). This is one part of a sample in which the lowest values are shown more often than they occur.

Among the data in the supplement of paper PMC7726561 are thermal melting temperature values, retold here.
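Note: lysates heated 10 min at 37–73 °C, complexes pulled down with pan-HLA I antibody, peptide signal by DIA-MS relative to 37 °C, Tm where half the complex is unfolded.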

The assay addresses HLA-A*02:01. In words: thermal melting temperature (Tm) of peptide-HLA complex; higher = more thermostable pHLA complex. Particulars: C1R-A*02:01.
Sequence KMDEVLYSI displayed a thermal melting temperature of 59 °C.

ELMEQVPHI: the thermal melting temperature was determined as 48.9 °C. On to IQDFEMPTV, for which the thermal melting temperature is 50.9 °C. In turn, FVMETFVHL had a thermal melting temperature of 57 °C.

VLIDYQRNV came in with a thermal melting temperature of 60.1 °C. The sequence SLLPFLKAV came in with a thermal melting temperature of 61.9 °C.

As for IIADMDKWTV, the thermal melting temperature was found to be 54.6 °C.

FLSDGTIISV gave a thermal melting temperature of 57.5 °C.

FVADGIFKA: the thermal melting temperature was 41.1 °C. In the case of FLDDVVHSL, the thermal melting temperature stood at 58.8 °C.

For the sequence YLPEDFIRV, the thermal melting temperature was found to be 61.4 °C. With ALADFAELLRA, the thermal melting temperature is 62 °C.

In turn, FLIPIYHQV displayed a thermal melting temperature of 62.7 °C.

With RIADGLPVAV, the thermal melting temperature was 41 °C. In the case of FLSELTQQL, the thermal melting temperature was determined as 59.5 °C. The sequence KVLGIVVGV showed a thermal melting temperature of 61 °C. In the case of GLVDKLQAL it was 55.6 °C; in that of AMNDILAQV, 62.2 °C. Regarding RVIGTLEEV, the thermal melting temperature was 57.6 °C. Consider HIADVSHFI, for which the thermal melting temperature was 55.3 °C. RLWNETVEL: the thermal melting temperature stood at 63.7 °C. The figure for YLDEDTIYHL is 45.2 °C; for YLLTESSKL it is 55.2 °C. In the case of NLIPILKTV it was 56 °C; in that of ILANDGVLLAA, 59.6 °C; in that of KLLWTTSRV, 60.1 °C. The sequence FLSSVIQNL displayed a thermal melting temperature of 58.3 °C.

RLAEVGQYEQV had a thermal melting temperature of 56.3 °C. For the sequence FLMENGSITSI, the thermal melting temperature is 58.2 °C.

The sequence YLDIKGLLDV displayed a thermal melting temperature of 56 °C. As to VLHELTFQA, the thermal melting temperature came out at 60.4 °C. In the case of TLLTFFHEL it was 57.4 °C; in that of LLVDVEPKV, 55.5 °C. In the case of RLMNDMTAV it was 58.9 °C; in that of FLNKEITSV, 59.6 °C.

Sequence KLLDIPGLEV gave a thermal melting temperature of 61.3 °C. LLYDGKLSSA returned a thermal melting temperature of 59.4 °C.

The sequence KQTDLEITV had a thermal melting temperature of 57.5 °C. With RLLDGAFKL, the thermal melting temperature stood at 49.9 °C. The figure for VLADQEVRL is 58.4 °C. In the case of QMISRIEYV it was 59.7 °C; in that of NLLEIAPHL, 52.1 °C; in that of SMGQLPHTV, 41.4 °C. Take VMFGGKQVVV: the thermal melting temperature was determined as 57.5 °C. VILESDPQQVV: the thermal melting temperature amounted to 40.1 °C.

In turn, SLYSQVHQI came in with a thermal melting temperature of 60.2 °C. KLDFANNVQL had a thermal melting temperature of 50.3 °C. IQDDMQTLYV displayed a thermal melting temperature of 43.4 °C.

As to SQTFVNPHV, the thermal melting temperature worked out at 57.8 °C. Take SLIRNLEQL: the thermal melting temperature was determined as 51.2 °C. Consider QLYNQIIKL, for which the thermal melting temperature was 56.1 °C. YLTAFTKNL showed a thermal melting temperature of 60.8 °C. SLHEFLVNL displayed a thermal melting temperature of 61.5 °C. In turn, ILDQKVALL had a thermal melting temperature of 41.7 °C. FLNPDEVHAI registered a thermal melting temperature of 59.9 °C. Turning to FTQDSNYLL, the thermal melting temperature amounted to 49.1 °C.
